# According to article PMC13083723 (Patterns, 2026):
# In all, about 5,400 compounds went through this assay and about 190 (3.5%) showed an effect of 50% or more. This is one part of a sample in which strong results are shown more often than they occur.
# System: Vero-E6
# Test: primary screen, phospholipidosis by LipidTOX staining; higher = more effect of the substance
# Conditions: 10 µM
# Outline: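 Drug-induced phospholipidosis detected with HCS LipidTOX Red reagent in Vero-E6 cells. Compounds tested at 10 μM, with amiodarone (10 μM) as positive control and DMSO (0.1 v/v %) as vehicle.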
row,SMILES,result_ITMP [%]
1,CSc1ccc([C@H]2CN3CCC[C@H]3c3ccccc32)cc1 (racemic),14.1
2,CCN(CC)CC1CCN(c2ncc3ncnc(Nc4ccc(F)c(Cl)c4)c3n2)CC1,97
3,Cc1cc(S(=O)(=O)[O-])c2c(C)ccc(C(C)C)cc1-2,-3.22
4,O=C([O-])c1cc(/N=N/c2ccc(O)c(C(=O)[O-])c2)ccc1O,-2.29
5,Cc1c[nH]c(=O)n(CCCN2CCN(c3ccccc3OCC(F)(F)F)CC2)c1=O,-1.42
6,CC(C)(C)NCC(O)COc1cccc2c1C[C@H](O)[C@H](O)C2 (mixture of isomers),-2.49
7,Cc1c(C(=O)Nc2ccc(N3C[C@@H](C)O[C@@H](C)C3)nc2)cccc1-c1ccc(OC(F)(F)F)cc1,-6.29
8,CCCCCCCCCCCCCCCC=O,-3.07
9,Cc1ccc(NC(=O)c2ccc(CN3CCN(C)CC3)cc2)cc1Nc1nc(-c2cccnc2)cs1,54
10,O=S(=O)([O-])CC(S)CS (stereo not shown),-3.17
11,COc1ccc(CCN(C)CCCOc2ccc(S(=O)(=O)c3c(C(C)C)c4ccccc4n3C)cc2)cc1OC,84.7
12,CC(=O)NCC(=O)N1[C@@H]2CC[C@H]1c1ccc(Nc3ncc(C(F)(F)F)c(NC4CCC4)n3)cc12,2.85
13,CC(C)CCN1c2nc(Nc3cc(F)c(O)c(F)c3)ncc2N(C)C(=O)C1C (stereo not shown),17.5
14,CCCCN1[C@@H]2CC[C@H]1C[C@@H](OC(c1ccc(F)cc1)c1ccc(F)cc1)C2,51.4
15,CCC(C)CNCC(=O)N1CCc2sccc2C1COc1cccc(C)c1 (stereo not shown),57.8
16,CCOc1cc(C(=O)N2CCC(N3CCN(C)CC3)CC2)ccc1Nc1ncc2c(n1)N(C1CCCC1)c1ccccc1C(=O)N2C,14.1
17,Cc1cnc(Nc2ccc(N3CCN(C)CC3)cc2)nc1Nc1cccc(S(=O)(=O)NC(C)(C)C)c1,21.8
18,O=C([O-])P(=O)([O-])[O-],-2.03
19,COc1cc(/C=C/C(=O)[O-])ccc1O,-1.05
20,CC1(C)S[C@@H]2[C@H](NC(=O)Cc3ccccc3)C(=O)N2[C@H]1C(=O)[O-],-4.24
21,O=C(NCCCN1CCCCCC1)C(c1ccccc1)C1CCCCC1 (stereo not shown),36.5
22,CNC(=O)[C@@H](c1ccccc1)N1CCc2cc(OC)c(OC)cc2[C@@H]1CCc1ccc(C(F)(F)F)cc1,1.25
23,C[C@H](CCC(=O)[O-])[C@H]1CCC2C3C(=O)CC4CC(=O)CC[C@]4(C)C3CC(=O)[C@@]21C (stereo partly shown),4.65
24,Cc1c(S(=O)(=O)[O-])oc2c1C(=O)C(=O)c1c-2ccc2c1CCCC2(C)C,-1.56
25,C[C@@]1(CO)[C@H](O)CC[C@@]2(C)[C@H]1CC[C@H]1C[C@@H]3C[C@@]12CC[C@]3(O)CO,0.12

row,SMILES,result_ITMP [%]
1,O=C(O)c1ccc(N[C@H]2O[C@H](CO)[C@@H](O)[C@H](O)[C@@H]2O)cc1,-5.7
2,C[C@@H](O[C@H]1OCCN(Cc2nn(P(=O)(O)O)c(=O)[nH]2)[C@H]1c1ccc(F)cc1)c1cc(C(F)(F)F)cc(C(F)(F)F)c1,6.28
3,COc1ccc2cc1Oc1ccc(cc1)C[C@H]1c3cc(c(OC)cc3CCN1C)Oc1c(OC)c(OC)cc3c1[C@H](C2)N(C)CC3,17.4
4,Cn1ncc(Cl)c1-c1cc(C(=O)N[C@H](CN)Cc2ccc(F)c(F)c2)oc1Cl,82.6
5,CCOc1ccc(/N=C(/C)Nc2ccc(OCC)cc2)cc1,3.29
6,CCCC(CCC)C(=O)NCC(N)=O,-5.65
7,C[C@H](Nc1ncnc2[nH]cnc12)c1cc2ccc(F)cc2nc1-c1ccccn1 [R4A_0002240_001 / SPE_A58947127],4.77
8,N#CN/C(=N\c1ccncc1)NCCCCCCOc1ccc(Cl)cc1,0.38
9,COc1ccc(CCN(C)CCc2ccc(OC)c(OC)c2)cc1OC,-1.15
10,CC[N+](CC)(CCNC(=O)C(=O)NCC[N+](CC)(CC)Cc1ccccc1Cl)Cc1ccccc1Cl,-0.68
11,O[C@@H]1CO[C@H]2[C@@H]1OC[C@@H]2O,-0.79
12,CN1CCC(OC(c2ccccc2)c2ccccc2)CC1,26.1
13,C[C@@H]1CN(Cc2ccc(F)cc2)[C@@H](C)CN1C(=O)c1cc2c(C(=O)C(=O)N(C)C)cn(C)c2cc1Cl,-5.07
14,CCc1oc2ccccc2c1C(=O)c1cc(Br)c(O)c(Br)c1,0.74
15,COc1cc2c(Oc3ccc(NC(=O)C4(C(=O)Nc5ccc(F)cc5)CC4)cc3F)ccnc2cc1OCCCN1CCOCC1,80.1
16,COC1C(OC(=O)NC(=O)CCl)CCC2(CO2)C1C1(C)OC1CC=C(C)C (stereo not shown),11.3
17,CCCC(CCC)C(=O)[O-],-5.85
18,COc1ccccc1N1CCN(CCN2C(=O)c3ccccc3C(C)(C)C2=O)CC1,2.7
19,CCCCc1oc2ccccc2c1C(=O)c1cc(I)c(OCCN(CC)CC)c(I)c1,55.1
20,COc1cc(N)c(Cl)cc1C(=O)NC1CN2CCC1CC2 (stereo not shown),-9.6
21,O=C([O-])Cc1ccccc1Nc1c(Cl)cccc1Cl,-2.2
22,Nc1ncccc1-c1nc2ccc(-c3ccccc3)nc2n1-c1ccc(C2(N)CCC2)cc1,91.9
23,C=C(c1ccccc1OCc1cccc(Cl)c1)n1ccnc1,2.27
24,O=C([O-])[C@@H](O)[C@@H](O)[C@H](O)[C@@H](O)C(=O)[O-],-1.82
25,CN1CCN(CCOc2cc(OC3CCOCC3)c3c(Nc4c(Cl)ccc5c4OCO5)ncnc3c2)CC1,58.5

row,SMILES,result_ITMP [%]
1,C[C@@H]1C[C@H]2[C@@H]3CCC4=CC(=O)C=C[C@]4(C)[C@@]3(Cl)[C@@H](O)C[C@]2(C)[C@@]1(O)C(=O)CCl,0.3
2,CO/N=C(\C(=O)N[C@@H]1C(=O)N2C(C(=O)[O-])=C(COC(C)=O)CS[C@H]12)c1csc(N)n1,-7.3
3,CC(O)COC[C@H]1OC2O[C@H]3[C@H](O)[C@@H](O)C(O[C@H]4[C@H](O)[C@@H](O)C(O[C@H]5[C@H](O)[C@@H](O)C(O[C@H]6[C@H](O)[C@@H](O)C(O[C@H]7[C@H](O)[C@@H](O)C(O[C@H]8[C@H](O)[C@@H](O)C(O[C@H]1[C@H](O)[C@H]2O)O[C@@H]8COCC(C)O)O[C@@H]7COCC(C)O)O[C@@H]6COCC(C)O)O[C@@H]5COCC(C)O)O[C@@H]4COCC(C)O)O[C@@H]3COCC(C)O (stereo partly shown),-3.69
4,CCN1CCN(Cc2ccc(C(=O)Nc3ccc(C)c(Oc4ccc5c(c4)CC(=O)N5)c3)cc2C(F)(F)F)CC1,99.1
5,Cc1ccc(Cl)c(Nc2ccccc2C(=O)[O-])c1Cl,-2.49
6,Clc1ccccc1CN1CCc2sccc2C1,5.84
7,Cc1ccc(Oc2ccccc2-c2csc(NC3=NCCCN3)n2)c(C)c1,6.61
8,Cc1ncc(NC(=O)c2ccc(CN3CCN(C)CC3)c(C(F)(F)F)c2)cc1Nc1nccc(-c2cccnc2)n1,9.33
9,CNC(=O)c1ccccc1Nc1nc(Nc2ccc3c(c2OC)CCC[C@H](N2CCN(CCO)CC2)C3)ncc1Cl,139
10,O=C(N[C@H]1CN2CCC1CC2)c1cc2cccc(Cl)c2s1,100
11,CSCCC(N)C(=O)O (stereo not shown),-3.06
12,c1cc2c(c(N3CCNCC3)c1)OCCO2,-1.86
13,CCN(CC)CCOc1ccc(/C(=C(\Cl)c2ccccc2)c2ccccc2)cc1,108
14,CN1CCN(CCCN2c3ccccc3Sc3ccc(C(F)(F)F)cc32)CC1,81.3
15,OCCN1CCN(CCCN2c3ccccc3C=Cc3ccccc32)CC1,50.3
16,CC1=C(/C=C/C(C)=C/C=C/C(C)=C/C(=O)O)C(C)(C)CCC1 [R4A_0003961_001 / SPE_K71879491],4.7
17,CCC[C@@H]1CC2=CC(=O)CC[C@]2(C)[C@H]2CC[C@@]3(C)[C@@H](CC[C@@]3(O)CCC(=O)[O-])[C@H]12,-2.26
18,O=c1nc[nH]c2c([C@@H]3N[C@H](CO)[C@@H](O)[C@H]3O)c[nH]c12,-0.15
19,NC(=O)c1cc[n+](CC2=C(C(=O)[O-])N3C(=O)[C@@H](NC(=O)[C@@H](c4ccccc4)S(=O)(=O)[O-])[C@H]3SC2)cc1,4.59
20,CO[C@H]1C[C@H](O[C@H]2CC[C@@]3(C)[C@H](CC[C@@H]4[C@@H]3CC[C@]3(C)[C@@H](C5=CC(=O)OC5)[C@@H](OC(C)=O)C[C@]43O)C2)O[C@@H](C)[C@@H]1O,-2.23
21,CNCCCC1(c2ccccc2)OC(C)(C)c2ccccc21 (stereo not shown),29.5
22,CN1CCC2=C(C1)c1ccccc1Cc1ccccc12,52.7
23,COC(=O)[C@]12CCC(C)(C)C[C@H]1[C@H]1C(=O)C=C3[C@@]4(C)C=C(C#N)C(=O)C(C)(C)[C@@H]4CC[C@@]3(C)[C@]1(C)CC2,-10.9
